Measured values taken from PubChem BioAssay.
Records with an inconclusive call do not appear. The source made the active and inactive calls.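 The calls were made as follows, unless noted: active = GFP response, as percent of the DMSO control, above the screen-wide mean plus 3 SD, about 139; inconclusive = no response measured because the compound's own fluorescence interfered; inactive = the rest.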

What was measured:
[1] = rapamycin-like changes in RPL19A-GFP expression – cell-based, S. cerevisiae, multiplex flow cytometry, primary screen (AID 1862; in the data active = percent of DMSO control GFP below about 86%;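 also: lower values mimic rapamycin by blocking the RPL19A rise seen in DMSO cells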); conditions: S. cerevisiae RPL19A-GFP strain, flow cytometry fluorescence, 3 h; at 10 µM; stronger effect = lower value
[2] = TOR pathway GLN3 branch reporter MEP2-GFP changes – S. cerevisiae, multiplex flow cytometry, primary screen (AID 1867);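 also: median GFP channel fluorescence of barcode-gated MEP2-GFP cells measured by flow cytometry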; conditions: S. cerevisiae MEP2-GFP strain, 3 h, at 10 µM, stronger effect = higher value, 100% means same as DMSO wells
[3] = TOR pathway RTG branch CIT2 reporter changes – S. cerevisiae, GFP fusion, multiplex flow cytometry, primary screen (AID 1870;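 active = percent response above a set limit, the screen-wide mean plus 3 SD, cut at about 130% in these data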;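 also: barcoded CIT2-GFP strain pooled with four other GFP strains with rapamycin as positive control; median GFP fluorescence per well over plate mean of DMSO wells so 100% = DMSO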); conditions: S. cerevisiae CIT2-GFP expression, 3 h, at 10 µM, stronger effect = higher value
[4] = TOR pathway LAP4-GFP level changes – S. cerevisiae, multiplex flow cytometry, primary screen (AID 1873;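 active = GFP signal, as percent of the solvent control, above the screen mean plus 3 SD, about 149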); conditions: S. cerevisiae LAP4-GFP expression, 3 h, at 10 µM, stronger effect = higher value
[5] = yeast AGP1-GFP level changes, GLN3 branch – cell-based, multiplex flow cytometry, S. cerevisiae, primary screen (AID 1887;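 active = GFP signal above the screen-wide mean plus 3 SD, that is over about 124.5% of the solvent control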;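 also: AGP1-GFP fusion strain of S. cerevisiae within a five-strain barcoded multiplex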); conditions: 3 h, at 10 µM, stronger effect = higher value
[6] = reduced mouse 2C T cell binding to pMHC/ICAM-1 vesicles – MLPCN validation set, flow cytometry, LFA-1/ICAM-1 modulator project, pilot screen (AID 2523;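 active = response below a set limit, under 55% cells CD8-positive and vesicle-bound, and CD8 cells' 90th-percentile brightness under 279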;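 as to vesicle binding response: mean PE anti-B7-1 fluorescence of CD8+ cells relative to row control; 100% = QL9-loaded vesicles with DMSO vehicle in the same plate row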); conditions: 2C mouse CD8+ T cells, at 7 µM, stronger effect = lower value; double positive events: measured here: CD8+/vesicle+ event percentage
[7] = target: Integrin beta-1 (Homo sapiens) + Integrin alpha-4 (Homo sapiens) (UniProt P13612+P05556); test: alpha4beta1 integrin LIBS antibody binding reduction – U937 cells, HUTS-21 mAb, flow cytometry, validation set, VLA-4 allosteric modulator project, pilot screen (AID 2674;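 active = inhibition above 50%, about 3 SD of the validation set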;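 also: antibody binding induced by the VLA-4 ligand LDV present at three times its Kd; 0% = LDV ligand with antibody and no compound and 100% = antibody without LDV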); conditions: HUTS-21 LIBS mAb binding, at 6.7 µM, stronger effect = higher value, binding induced by LDV ligand
[8] = calorie-restriction mimetic ROS inhibitors, yeast – validation compound set, pilot screen (AID 2706;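 active = superoxide response below 65% of plate, a cut near 3 SD across the whole screen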;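 also: yeast exposed to compound for one week at 30 degrees C before staining; 100% = mean of all compound wells on the same plate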); conditions: S. cerevisiae aging, superoxide DHE fluorescence; at 10 µM; stronger effect = lower value
[9] = target: Beta-adrenergic receptor kinase 1 (Homo sapiens) (UniProt P25098); test: GRK2 binders displacing RNA aptamer, biochemical, validation, human GRK2, bead flow cytometry (AID 488806;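 active = aptamer binding inhibition above 30%, about 3 SD of noise from non-fluorescent compounds; inactive = inhibition at or below 30%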); conditions: bead-bound GRK2, FAM-aptamer displacement, at 10 µM, stronger effect = higher value
[10] = target: Beta-2 adrenergic receptor (Homo sapiens) (UniProt P07550); test: agonist-induced loss of surface beta2AR – cell-based, FAP fluorogen, flow cytometry, validation set, pilot screen (AID 504459;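 active = percent response above 42, roughly 3 SD of non-fluorescent test compounds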;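 also: agonist-driven loss of surface beta2AR via internalization measured by FAP dye flow cytometry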); conditions: Am2.2-beta2AR cells, at 10 µM, stronger effect = higher value
[11] = target: AP-2 complex subunit beta (Homo sapiens) (UniProt P63010); test: beta-arrestin/AP2 interaction blockers – biochemical, validation set, GST-AP2 beads, flow cytometry, pilot screen (AID 504541;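 active = inhibition above 54%, about 3 SD of non-fluorescent compounds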;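 also: AP2 carries R879A mutation and is captured from E. coli lysate; bead-bound FITC arrestin peptide fluorescence measuring arrestin peptide binding to AP2; 0% = DMSO wells and 100% = excess unlabeled arrestin peptide control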); conditions: FITC arrestin peptide, at 10 µM, stronger effect = higher value, AP2 beta2 appendage fragment, R879A mutant
[12] = cytosolic pH regulators acting via V-ATPase – S. cerevisiae, pHLuorin, HTS validation (AID 504600; in the data active = response above about 15%;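 also: plate controls were DMSO for no effect and reference compound for full effect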); conditions: V-ATPase proton transport, at 10 µM, stronger effect = higher value
[13] = test system: anti-desmoglein-3 scFv antibody binding to human DSG3; test: blockers of pathogenic pemphigus antibody–desmoglein-3 binding – biochemical, validation compound set, bead-based, flow cytometry, pilot screen (AID 588368;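 active = binding below the plate cutoff, the plate median minus 3 SD, with a reading above zero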;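 also: signal is the median channel fluorescence of bead-bound GFP antibody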); conditions: Protein G beads, DSG3-Fc, scFv-GFP binding, at 10 µM, stronger effect = lower value
[14] = Nile Red efflux blockade in pump-expressing yeast – validation compound set, multiplex, phenotypic, pilot screen (AID 588506;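 active = efflux inhibition above 0.42, the validation set average plus 4 SD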;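 also: Nile Red retained in cells so higher fluorescence means more efflux inhibition; 0 = negative control wells and 1 = enniatin B 25 µM full block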); conditions: S. cerevisiae pump-expressing triplex, Nile Red efflux flow cytometry; at 10 µM; stronger effect = higher value; the pumps come from Candida albicans
[15] = target: ATP-binding cassette sub-family B member 6 (Homo sapiens) (UniProt Q9NP58); test: blockers of ABCB6-driven porphyrin uptake – K562-ABCB6 cells, flow cytometry, validation set, pilot screen (AID 588550;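 active = inhibition above the screen-wide mean plus 3 SD, about 51%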;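 also: 0% = DMSO wells and 100% = benzethonium chloride 70 µM positive control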); conditions: K562-ABCB6 porphyrin accumulation, 1 h, at 10 µM, stronger effect = higher value
[16] = AML differentiation inducers, ER-HoxA9 marrow cells – cell-based, GFP/MAC1 double positive, flow cytometry, validation set, primary screen (AID 588685;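 active = differentiation response of at least 50%, scaled between solvent and reference control, from cells with both markers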;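 also: compound exposure lasts four days before antibody staining and flow analysis; 0% = DMSO wells and 100% = 5 µM fulvestrant positive control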); conditions: stronger effect = higher value, normalized: vehicle 0, fulvestrant 100

Sequence of AP-2 complex subunit beta (Homo sapiens) (P63010 whole entry, looked up, the tested form may be a part, one chain of several): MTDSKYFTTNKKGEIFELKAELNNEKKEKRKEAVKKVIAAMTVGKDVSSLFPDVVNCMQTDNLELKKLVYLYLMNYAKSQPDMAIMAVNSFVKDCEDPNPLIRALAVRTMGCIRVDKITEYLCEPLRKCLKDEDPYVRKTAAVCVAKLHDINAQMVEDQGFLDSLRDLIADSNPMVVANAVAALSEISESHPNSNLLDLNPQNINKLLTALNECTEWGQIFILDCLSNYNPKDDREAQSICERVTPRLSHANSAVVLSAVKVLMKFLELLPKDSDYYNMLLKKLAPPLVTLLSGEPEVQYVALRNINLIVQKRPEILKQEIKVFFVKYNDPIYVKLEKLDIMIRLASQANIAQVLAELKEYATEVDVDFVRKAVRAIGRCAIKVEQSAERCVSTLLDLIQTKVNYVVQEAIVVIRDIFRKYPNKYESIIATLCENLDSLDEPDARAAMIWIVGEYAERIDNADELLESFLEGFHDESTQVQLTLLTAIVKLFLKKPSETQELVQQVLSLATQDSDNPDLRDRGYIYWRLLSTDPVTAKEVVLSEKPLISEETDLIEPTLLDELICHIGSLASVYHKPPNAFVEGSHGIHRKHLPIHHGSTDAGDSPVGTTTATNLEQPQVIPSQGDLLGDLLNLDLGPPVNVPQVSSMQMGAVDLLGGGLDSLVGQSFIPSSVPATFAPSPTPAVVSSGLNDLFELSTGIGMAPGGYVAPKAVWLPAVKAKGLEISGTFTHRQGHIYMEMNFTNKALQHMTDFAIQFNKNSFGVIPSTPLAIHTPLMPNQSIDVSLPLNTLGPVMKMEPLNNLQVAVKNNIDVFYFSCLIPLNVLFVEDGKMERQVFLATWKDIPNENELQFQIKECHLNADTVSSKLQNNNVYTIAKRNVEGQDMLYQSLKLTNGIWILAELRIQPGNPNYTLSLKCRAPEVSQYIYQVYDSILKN
Sequence of Beta-adrenergic receptor kinase 1 (Homo sapiens) (P25098 whole entry, looked up): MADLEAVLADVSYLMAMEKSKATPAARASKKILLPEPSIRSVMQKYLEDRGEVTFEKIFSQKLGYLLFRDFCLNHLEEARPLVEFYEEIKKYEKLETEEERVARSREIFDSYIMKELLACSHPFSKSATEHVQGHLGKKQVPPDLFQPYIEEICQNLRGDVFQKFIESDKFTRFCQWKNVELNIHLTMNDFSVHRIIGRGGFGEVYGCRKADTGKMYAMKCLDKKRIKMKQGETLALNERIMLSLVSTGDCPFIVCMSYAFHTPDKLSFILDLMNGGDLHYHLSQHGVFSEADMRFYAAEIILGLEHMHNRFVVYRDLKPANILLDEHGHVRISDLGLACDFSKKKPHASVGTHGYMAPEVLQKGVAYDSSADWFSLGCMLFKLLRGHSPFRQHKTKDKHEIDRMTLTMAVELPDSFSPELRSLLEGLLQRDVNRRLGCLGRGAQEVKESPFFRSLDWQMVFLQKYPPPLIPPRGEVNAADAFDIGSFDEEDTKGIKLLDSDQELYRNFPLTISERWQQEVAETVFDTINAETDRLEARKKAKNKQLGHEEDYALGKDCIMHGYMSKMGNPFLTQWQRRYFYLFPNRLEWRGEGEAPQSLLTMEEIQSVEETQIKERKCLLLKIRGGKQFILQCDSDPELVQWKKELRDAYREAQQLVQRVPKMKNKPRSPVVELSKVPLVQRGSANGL
Sequence of Beta-2 adrenergic receptor (Homo sapiens) (P07550 whole entry, looked up): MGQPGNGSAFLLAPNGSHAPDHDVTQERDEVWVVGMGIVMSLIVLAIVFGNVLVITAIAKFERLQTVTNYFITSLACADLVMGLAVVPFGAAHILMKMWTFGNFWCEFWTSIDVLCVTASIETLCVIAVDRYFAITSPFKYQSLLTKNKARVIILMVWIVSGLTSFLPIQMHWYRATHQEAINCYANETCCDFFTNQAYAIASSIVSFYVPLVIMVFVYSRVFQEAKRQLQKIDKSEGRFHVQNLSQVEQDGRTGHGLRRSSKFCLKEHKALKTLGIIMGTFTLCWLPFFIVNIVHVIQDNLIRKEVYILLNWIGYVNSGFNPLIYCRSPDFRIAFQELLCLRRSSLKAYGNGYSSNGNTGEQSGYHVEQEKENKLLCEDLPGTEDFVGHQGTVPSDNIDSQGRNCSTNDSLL
Sequence of Integrin beta-1 (Homo sapiens) + Integrin alpha-4 (Homo sapiens) (P05556 whole entry, looked up): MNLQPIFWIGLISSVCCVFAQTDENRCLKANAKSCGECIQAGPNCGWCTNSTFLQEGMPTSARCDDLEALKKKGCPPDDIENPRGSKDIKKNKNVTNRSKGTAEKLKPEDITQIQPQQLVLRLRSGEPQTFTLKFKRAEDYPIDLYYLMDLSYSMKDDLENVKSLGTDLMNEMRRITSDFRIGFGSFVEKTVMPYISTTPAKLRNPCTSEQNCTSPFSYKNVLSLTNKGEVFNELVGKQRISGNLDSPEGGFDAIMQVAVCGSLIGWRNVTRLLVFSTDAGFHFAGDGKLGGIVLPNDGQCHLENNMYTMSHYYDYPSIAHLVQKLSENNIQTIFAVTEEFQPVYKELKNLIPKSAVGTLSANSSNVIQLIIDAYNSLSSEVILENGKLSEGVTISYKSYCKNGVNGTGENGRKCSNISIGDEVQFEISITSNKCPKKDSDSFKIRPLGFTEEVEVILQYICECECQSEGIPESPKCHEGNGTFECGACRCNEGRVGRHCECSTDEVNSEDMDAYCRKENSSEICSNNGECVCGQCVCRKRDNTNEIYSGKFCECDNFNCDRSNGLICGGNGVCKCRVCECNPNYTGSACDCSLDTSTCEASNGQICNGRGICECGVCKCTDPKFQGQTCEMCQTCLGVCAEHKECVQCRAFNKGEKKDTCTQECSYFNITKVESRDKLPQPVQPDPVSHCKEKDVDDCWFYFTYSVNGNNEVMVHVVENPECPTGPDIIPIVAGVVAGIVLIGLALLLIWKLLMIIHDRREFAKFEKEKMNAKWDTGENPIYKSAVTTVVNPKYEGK
Sequence of Integrin beta-1 (Homo sapiens) + Integrin alpha-4 (Homo sapiens) (P13612 whole entry, looked up): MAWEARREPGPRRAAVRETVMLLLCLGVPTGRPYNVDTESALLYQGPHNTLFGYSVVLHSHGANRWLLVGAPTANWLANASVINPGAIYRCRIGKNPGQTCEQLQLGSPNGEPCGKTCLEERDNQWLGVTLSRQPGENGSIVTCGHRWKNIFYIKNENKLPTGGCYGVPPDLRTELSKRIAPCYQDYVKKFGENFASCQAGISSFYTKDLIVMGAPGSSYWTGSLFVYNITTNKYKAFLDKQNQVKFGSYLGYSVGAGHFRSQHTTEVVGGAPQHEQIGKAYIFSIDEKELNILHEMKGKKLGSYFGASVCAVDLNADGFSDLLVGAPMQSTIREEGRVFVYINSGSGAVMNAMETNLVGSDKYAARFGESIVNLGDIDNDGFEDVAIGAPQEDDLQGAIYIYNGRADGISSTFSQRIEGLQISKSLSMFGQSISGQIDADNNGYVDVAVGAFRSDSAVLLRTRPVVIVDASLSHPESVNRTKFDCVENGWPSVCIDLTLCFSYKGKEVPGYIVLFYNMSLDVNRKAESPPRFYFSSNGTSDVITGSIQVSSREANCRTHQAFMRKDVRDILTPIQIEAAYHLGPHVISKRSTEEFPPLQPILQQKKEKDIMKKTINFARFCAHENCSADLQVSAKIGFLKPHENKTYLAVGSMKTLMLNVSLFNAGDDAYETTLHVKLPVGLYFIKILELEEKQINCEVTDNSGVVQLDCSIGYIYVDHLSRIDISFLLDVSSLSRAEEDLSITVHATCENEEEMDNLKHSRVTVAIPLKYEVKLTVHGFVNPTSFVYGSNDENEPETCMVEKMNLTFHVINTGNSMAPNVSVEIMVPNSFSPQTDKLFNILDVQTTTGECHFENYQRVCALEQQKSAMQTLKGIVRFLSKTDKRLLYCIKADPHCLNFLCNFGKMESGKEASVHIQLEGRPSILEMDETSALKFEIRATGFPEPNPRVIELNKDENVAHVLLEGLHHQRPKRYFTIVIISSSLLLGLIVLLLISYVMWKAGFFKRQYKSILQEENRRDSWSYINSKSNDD
Sequence of ATP-binding cassette sub-family B member 6 (Homo sapiens) (Q9NP58 whole entry, looked up): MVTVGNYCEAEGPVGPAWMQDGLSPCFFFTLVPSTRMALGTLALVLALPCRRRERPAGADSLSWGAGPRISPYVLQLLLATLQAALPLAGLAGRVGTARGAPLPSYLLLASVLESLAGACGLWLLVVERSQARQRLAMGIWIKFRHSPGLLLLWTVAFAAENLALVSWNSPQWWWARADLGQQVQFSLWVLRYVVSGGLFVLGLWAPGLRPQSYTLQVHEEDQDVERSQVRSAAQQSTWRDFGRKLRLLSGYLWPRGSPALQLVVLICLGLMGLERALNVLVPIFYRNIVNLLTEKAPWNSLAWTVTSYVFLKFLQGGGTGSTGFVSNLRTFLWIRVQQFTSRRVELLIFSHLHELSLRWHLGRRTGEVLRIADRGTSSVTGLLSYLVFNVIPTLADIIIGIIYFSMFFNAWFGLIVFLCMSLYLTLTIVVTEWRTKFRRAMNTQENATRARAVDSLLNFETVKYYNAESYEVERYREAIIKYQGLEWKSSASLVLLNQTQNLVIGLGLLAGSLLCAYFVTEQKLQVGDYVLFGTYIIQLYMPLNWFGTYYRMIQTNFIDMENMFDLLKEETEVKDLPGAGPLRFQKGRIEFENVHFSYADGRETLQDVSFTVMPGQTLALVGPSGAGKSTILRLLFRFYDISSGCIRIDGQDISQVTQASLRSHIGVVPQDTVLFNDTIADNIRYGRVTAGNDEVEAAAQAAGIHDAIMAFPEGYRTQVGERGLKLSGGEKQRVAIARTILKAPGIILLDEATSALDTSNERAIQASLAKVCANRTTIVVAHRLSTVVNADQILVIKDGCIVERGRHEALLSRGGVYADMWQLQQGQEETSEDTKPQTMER

CCOc1ccc(C(=O)C(C)=O)c(OCC)c1
inactive: percent of DMSO control GFP [1] 101% | GFP response vs DMSO [2] 99.7% | percent response of DMSO control [3] 104% | GFP response vs DMSO [4] 100% | GFP response, % of DMSO [5] 105% | vesicle binding response [6] 211% | inhibition [7] -1.09% | superoxide response (% of plate) [8] 105% | aptamer binding inhibition [9] 2% | response [10] -2.34% | inhibition [11] -2.17% | response [12] 1.92% | binding (% of control) [13] 97% | efflux inhibition (fraction of control) [14] -0.02 | inhibition [15] 19% | differentiation response [16] -13.3%
64.3%: double positive events [6]

Cc1nc(C2CC(=O)OC23CCCCC3)cs1 (stereo not drawn)
inactive: percent of DMSO control GFP [1] 94.4% | GFP response vs DMSO [2] 106% | percent response of DMSO control [3] 94.8% | GFP response vs DMSO [4] 116% | GFP response, % of DMSO [5] 94% | vesicle binding response [6] 136% | inhibition [7] -0.43% | superoxide response (% of plate) [8] 104% | aptamer binding inhibition [9] 9% | response [10] -0.69% | inhibition [11] -1.27% | response [12] 1.08% | binding (% of control) [13] 98.7% | efflux inhibition (fraction of control) [14] -0.24 | inhibition [15] 7% | differentiation response [16] -20%
61.4%: double positive events [6]

COCC1CCCN(Cc2cn[nH]c2-c2cc3ccccc3o2)C1 (stereo not drawn)
inactive: percent of DMSO control GFP [1] 95.9% | GFP response vs DMSO [2] 109% | percent response of DMSO control [3] 83.4% | GFP response vs DMSO [4] 115% | GFP response, % of DMSO [5] 102% | vesicle binding response [6] 181% | inhibition [7] -14.1% | superoxide response (% of plate) [8] 98.3% | aptamer binding inhibition [9] 2% | response [10] -14.2% | inhibition [11] 0.03% | response [12] 1.33% | binding (% of control) [13] 99.9% | efflux inhibition (fraction of control) [14] 0.05 | inhibition [15] 7% | differentiation response [16] 5.6%
63.3%: double positive events [6]

O=C(Cc1ccccc1[N+](=O)[O-])NCc1ccncc1
63.2%: double positive events [6]
inactive: percent of DMSO control GFP [1] 101% | GFP response vs DMSO [2] 101% | percent response of DMSO control [3] 101% | GFP response vs DMSO [4] 97.4% | GFP response, % of DMSO [5] 97.4% | vesicle binding response [6] 243% | inhibition [7] 6.4% | superoxide response (% of plate) [8] 97.3% | aptamer binding inhibition [9] 7% | response [10] -1.07% | inhibition [11] -3.75% | response [12] -1.46% | binding (% of control) [13] 98.2% | efflux inhibition (fraction of control) [14] -0.03 | inhibition [15] 2% | differentiation response [16] -15.2%

CCc1cc2c(=O)c(-c3nc(C)cs3)c(CCCC(=O)O)oc2cc1O
active: vesicle binding response [6] 39.1%
inactive: percent of DMSO control GFP [1] 103% | GFP response vs DMSO [2] 108% | percent response of DMSO control [3] 102% | GFP response vs DMSO [4] 98% | GFP response, % of DMSO [5] 100% | inhibition [7] 1.62% | superoxide response (% of plate) [8] 105% | aptamer binding inhibition [9] 2% | response [10] -4.49% | inhibition [11] -6.82% | response [12] -0.76% | binding (% of control) [13] 114% | efflux inhibition (fraction of control) [14] -0.2 | inhibition [15] -3% | differentiation response [16] 2.2%
54.4%: double positive events [6]

O=C(O)C1[C@H]2C(=O)N(C3CCCC3)C[C@]23C=C[C@H]1O3 (stereo partly drawn)
57.9%: double positive events [6]
inactive: percent of DMSO control GFP [1] 99.5% | GFP response vs DMSO [2] 104% | percent response of DMSO control [3] 101% | GFP response vs DMSO [4] 121% | GFP response, % of DMSO [5] 113% | vesicle binding response [6] 153% | inhibition [7] 11.7% | superoxide response (% of plate) [8] 88% | aptamer binding inhibition [9] -2% | response [10] -17.8% | inhibition [11] -2.45% | response [12] -1.21% | binding (% of control) [13] 101% | efflux inhibition (fraction of control) [14] 0.04 | inhibition [15] 1% | differentiation response [16] -6.96%

CC(C)CC(NC(=O)c1cccc(Cl)c1)C(=O)O (stereo not drawn)
60.5%: double positive events [6]
inactive: percent of DMSO control GFP [1] 94.6% | GFP response vs DMSO [2] 102% | percent response of DMSO control [3] 94.8% | GFP response vs DMSO [4] 129% | GFP response, % of DMSO [5] 101% | vesicle binding response [6] 207% | inhibition [7] -7.25% | superoxide response (% of plate) [8] 113% | aptamer binding inhibition [9] 0% | response [10] -14.8% | inhibition [11] 14.1% | response [12] 1.45% | binding (% of control) [13] 98% | efflux inhibition (fraction of control) [14] -0.13 | inhibition [15] 2% | differentiation response [16] -5.6%

Cc1ccc(OCc2nc(-c3cccnc3)no2)cc1C
inactive: percent of DMSO control GFP [1] 92% | GFP response vs DMSO [2] 124% | percent response of DMSO control [3] 99.2% | GFP response vs DMSO [4] 75.4% | GFP response, % of DMSO [5] 88% | vesicle binding response [6] 221% | inhibition [7] -7.12% | superoxide response (% of plate) [8] 101% | aptamer binding inhibition [9] 1% | response [10] -15.7% | inhibition [11] 1.06% | response [12] 3.35% | binding (% of control) [13] 98.3% | efflux inhibition (fraction of control) [14] 0.27 | inhibition [15] 9% | differentiation response [16] 2.46%
60.5%: double positive events [6]

Nc1nc(SCc2ccc([N+](=O)[O-])cc2)c2ncn(C3OC(CO)C(O)C3O)c2n1 (stereo not drawn)
inactive: percent of DMSO control GFP [1] 108% | GFP response vs DMSO [2] 99.7% | percent response of DMSO control [3] 106% | GFP response vs DMSO [4] 100% | GFP response, % of DMSO [5] 107% | vesicle binding response [6] 169% | inhibition [7] 8.29% | superoxide response (% of plate) [8] 105% | aptamer binding inhibition [9] 0% | response [10] -15.6% | inhibition [11] 14.6% | response [12] 0.04% | binding (% of control) [13] 98.1% | efflux inhibition (fraction of control) [14] -0.07 | inhibition [15] 2% | differentiation response [16] -7.5%
63.2%: double positive events [6]
